Rows were chosen to be rich in hits. Some 7.4% of all compounds tested hit in one or more screens of this group.
FLuc modulator: qHTS profiling assay for firefly luciferase inhibitor/activator using purifed enzyme and Km concentrations of substrates (counterscreen for miR-21 project) | Potency, µM (doses to about 57.5 µM), for the others: at the highest dose activity change, negative = inhibition, actives largely listed as inhibitors | Luciferin 4-monooxygenase (Photinus pyralis), P08659 | purified FLuc, Km substrates, luminescence inhibition | actives 6.9% (n = 360,000) | AID 588342, 2011;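 note: plate controls were vehicle for no effect and reference inhibitor for full effect; nearly all actives have a fitted effect of over 55% in size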
Target sequence (P08659 whole entry, looked up): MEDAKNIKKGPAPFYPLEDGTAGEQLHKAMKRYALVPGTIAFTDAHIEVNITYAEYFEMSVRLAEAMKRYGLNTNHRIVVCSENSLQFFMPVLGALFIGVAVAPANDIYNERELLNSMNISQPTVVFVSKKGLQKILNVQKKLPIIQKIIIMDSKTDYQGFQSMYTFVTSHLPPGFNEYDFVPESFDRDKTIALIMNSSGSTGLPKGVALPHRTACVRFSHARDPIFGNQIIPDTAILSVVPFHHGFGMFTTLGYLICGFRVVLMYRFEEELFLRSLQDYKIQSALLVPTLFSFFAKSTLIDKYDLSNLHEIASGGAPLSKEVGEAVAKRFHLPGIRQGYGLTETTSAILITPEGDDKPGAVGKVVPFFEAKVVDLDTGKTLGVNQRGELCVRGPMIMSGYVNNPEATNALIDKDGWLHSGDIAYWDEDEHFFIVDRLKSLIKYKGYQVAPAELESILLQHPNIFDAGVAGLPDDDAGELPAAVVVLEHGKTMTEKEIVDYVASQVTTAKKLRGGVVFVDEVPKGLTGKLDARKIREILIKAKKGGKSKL
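Purified P. pyralis luciferase, 10 nM final, with Km-level 10 uM D-luciferin and 10 uM ATP in 50 mM Tris acetate pH 7.5, 10 mM Mg acetate, 0.01% Tween-20, 0.05% BSA; 6-point qHTS titration about 60 µM downward; luminescence read.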
Rab9 promoter act: qHTS Assay for Rab9 Promoter Activators | Huh7 Rab9 promoter-luciferase reporter, luminescence, 24 h | Potency, µM (series often up to 9.22 µM), for inactives: at the highest dose activation, negative = inhibition, hits mostly activators | actives 2.8% (n = 320,000); note: % of control where 0% means no effect; nearly all actives have a fitted effect of over 60% in size
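Stable Rab9-luc Huh7, 1500 cells/well, 2 h settle; cmpd in DMSO, 24 h, 37 °C/5% CO2; luciferase reagent 10 min RT; luminescence.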
ELG1 genotox: qHTS screen for small molecules that induce genotoxicity in human embryonic kidney (HEK293T) cells expressing luciferase-tagged ELG1; Potency, µM (titrated, usually from 46 µM), inactives show at the top dose activity change, positive = activation, most hits filed as activators; actives 1.3% (n = 330,000); HEK293T ELG1-luciferase reporter, luminescence, 16 h; note: % of control where 0% means no effect; nearly all actives have a fitted effect of over 60% in size
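16 hr compound incubation (37 °C, 5% CO2) of HEK293T cells carrying luciferase-tagged ELG1; luciferase then measured by ONE-Glo luminescence after 30 min at RT.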
NPC1 prom act: qHTS Assay for NPC1 Promoter Activators. actives 2.4% (n = 320,000). Huh7 NPC1 promoter luciferase reporter, 24 h. AID 485313, 2010. Potency, µM (titrated, usually from 9.22 µM), for the others: at the top dose activation, hits mostly activators; note: % of control where 0% means no effect; nearly all actives have a fitted effect of over 60% in size
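Luminescence from an NPC1 promoter-driven luciferase reporter in stably transfected Huh7 cells was measured after 24 h compound treatment at 37 °C, followed by 10 min ambient incubation with luciferase detection reagent.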
SMN2 splice enh: qHTS Assay for Enhancers of SMN2 Splice Variant Expression. HEK293 SMN2-luciferase splicing reporter, luminescence, 30-36 h. Potency, µM (top dose mostly 46.1 µM), without a hit: top-dose activity change, positive = activation, actives largely listed as activators. actives 2.8% (n = 210,000). AID 1458, 2008; note: % of control where 0% means no effect; nearly all actives have a fitted effect of over 55% in size
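HEK293 cells carry an SMN2 […]–luciferase reporter in which exon 7 inclusion puts luciferase in frame. Cells were plated 10-12 h before compound addition, then incubated 30-36 h at 37C. ONE-Glo luminescence was read; sodium butyrate at 4.5 mM final served as control.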
Luc counter: Counterscreen for Luciferase (Kinase-Glo TM) Inhibition | Kinase-Glo luciferase, ATP luminescence, 8 min | Potency, µM (titrated, usually from 38.3 µM), without a hit: at the highest dose activity change, negative = inhibition, hits mostly inhibitors | actives 0.28% (n = 200,000) | AID 1379, 2008; note: % is set by controls: 0 for no effect and ±100 for the full control effect; nearly all actives have a fitted effect of over 60% in size
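Inhibition of Kinase-Glo luciferase light generation was assessed at 10 uM ATP in pH 7.2 imidazole buffer, with luminescence measured after eight minutes at ambient temperature.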
Numbers without * were called inactive. Calls come from the whole dose curve; as a rule, active = well fitted curve in the direction sought with a large enough effect; inconclusive = small, poorly fitted or top-dose-only effect, or another doubt; inactive = no such curve, though single readings can be large; an effect the other way counts as inactive or inconclusive. Potency is the fitted concentration of half-maximal effect.

How did O=C(COc1ccc(Cl)cc1Cl)N/N=C/c1cccnc1 do in these assays?
FLuc modulator: -19%; Rab9 promoter act: 10%; ELG1 genotox: -1%; NPC1 prom act: 2%

What do the screens show for `COc1ccc(-c2csc3ncnc(Nc4cc(OC)cc(OC)c4)c23)cc1`?
FLuc modulator: 6%

What do the screens show for `CCOC(=O)CN1C(=O)/C(=C/c2c(F)cccc2Cl)Oc2ccccc21`?
FLuc modulator: -3%; Rab9 promoter act: 2%; ELG1 genotox: 5%; NPC1 prom act: -3%

How did Cc1cc(-c2ccc(C(=O)O)s2)cnc1N do in these assays?
FLuc modulator: 12µM*; Rab9 promoter act: inconclusive; ELG1 genotox: inconclusive; NPC1 prom act: inconclusive; SMN2 splice enh: 13µM*; Luc counter: -3%

Results for O=C(O)c1ccc(/C=C/c2nc3sc4c(c3c(=O)[nH]2)CCC4)cc1 ?
FLuc modulator: 19µM*; Rab9 promoter act: 13%; ELG1 genotox: 3%; NPC1 prom act: 5%; SMN2 splice enh: -13%; Luc counter: -2%

How did Cc1ccc(-c2cc3nc(C)cc(C)n3n2)cc1 do in these assays?
FLuc modulator: 2.7µM*; Rab9 promoter act: 1.8µM*; ELG1 genotox: 5.2µM*; NPC1 prom act: 3.5µM*; SMN2 splice enh: 13µM*; Luc counter: -4%

What do the screens show for `CCOC(=O)C(C)n1nc(/C=C/c2ccc(OC)cc2)ccc1=O` (stereo not drawn)?
FLuc modulator: -13%; Rab9 promoter act: -6%; ELG1 genotox: 3%; NPC1 prom act: 8%; SMN2 splice enh: 7%; Luc counter: 2%

What do the screens show for `CC(C)c1ccc(-c2noc(SCC(=O)N(C)c3ccc(F)cc3)n2)cc1`?
FLuc modulator: 6µM*

Results for CCN(CC)CCCNC(=S)N1CCN(c2nc3ccccc3n2CC)CC1 ?
FLuc modulator: 0%; Rab9 promoter act: 1%; ELG1 genotox: -3%; NPC1 prom act: -5%

What do the screens show for `CCOC(=O)C1CCN(c2cc(C)nc3c(-c4ccccc4OC)c(C)nn23)CC1`?
FLuc modulator: -1%

What do the screens show for `CCC(O)CNC(=O)NC(=C(Cl)Cl)c1ccc(C)c(F)c1` (stereo not drawn)?
FLuc modulator: 1%; Rab9 promoter act: -4%; ELG1 genotox: -3%; NPC1 prom act: -9%; SMN2 splice enh: -15%; Luc counter: 1%

What do the screens show for `O=C(CN1C(=O)NC2(CCCCCC2)C1=O)c1ccc(F)cc1`?
FLuc modulator: -3%; Rab9 promoter act: 1%; ELG1 genotox: 16%; NPC1 prom act: 0%

Results for Brc1ccc(-c2csc(N3CCOCC3)n2)cc1 ?
FLuc modulator: 8.5µM*; Rab9 promoter act: 4µM*; ELG1 genotox: -14%; NPC1 prom act: inconclusive; Luc counter: -2%

What do the screens show for `NC(=O)c1c(NC(=O)c2ccc(F)cc2)sc2c1CCC2`?
FLuc modulator: 4.3µM*; Rab9 promoter act: 1.8µM*; ELG1 genotox: inconclusive; NPC1 prom act: 1.8µM*

What do the screens show for `COC(=O)N1[C@H](C)C=C[C@]1(Cc1ccccc1)C(=O)NCc1ccc(N(C)C)cc1`?
SMN2 splice enh: 13µM*; Luc counter: -7%

Results for COCCNc1nc2sc3c(c2c(=O)n1Cc1ccco1)CCCCC3 ?
FLuc modulator: inconclusive; Rab9 promoter act: 2µM*; ELG1 genotox: inconclusive; NPC1 prom act: inconclusive; SMN2 splice enh: 32µM*; Luc counter: 1%

Results for COc1ccc(C(=O)N2CCc3ccccc32)cc1 ?
FLuc modulator: inconclusive; Rab9 promoter act: inconclusive; ELG1 genotox: inconclusive; NPC1 prom act: 27%; SMN2 splice enh: 11µM*; Luc counter: 1%

How did Cc1cc(C)cc(OCCOCCn2c(-c3ccc(Cl)cc3)nc3ccccc3c2=O)c1 do in these assays?
FLuc modulator: -5%; SMN2 splice enh: -8%

What do the screens show for `Cn1c(=N)n(CC(=O)O)c2ccccc21`?
FLuc modulator: 0%; Rab9 promoter act: -2%; ELG1 genotox: 0%; NPC1 prom act: -3%; SMN2 splice enh: 18%; Luc counter: -2%

How did COc1cccc(C(=O)Nc2cccc(OC(C)=O)c2)c1 do in these assays?
FLuc modulator: inconclusive; Rab9 promoter act: inconclusive; ELG1 genotox: 6%; NPC1 prom act: inconclusive; SMN2 splice enh: 11µM*; Luc counter: -27%

Results for CCn1cc(/C=N/NC(=O)c2ccc3c(c2)OCO3)cn1 ?
FLuc modulator: inconclusive; Rab9 promoter act: 11%; ELG1 genotox: 2%; NPC1 prom act: 0%; SMN2 splice enh: 7%; Luc counter: 1%

How did O=C(NCc1ccccc1)c1cccnc1Sc1ccccc1 do in these assays?
FLuc modulator: 0%; Rab9 promoter act: -8%; ELG1 genotox: 0%; NPC1 prom act: 4%

What do the screens show for `Cc1cccc(-c2nc(CS(=O)CC(=O)NC3CCCC(C)C3C)c(C)o2)c1` (stereo not drawn)?
FLuc modulator: -6%; Rab9 promoter act: 0%; ELG1 genotox: 2%; NPC1 prom act: -4%

What do the screens show for `Cc1ccc(NC(=O)C(=S)NCc2ccco2)cc1`?
FLuc modulator: 6µM*; Rab9 promoter act: 2.8µM*; ELG1 genotox: inconclusive; NPC1 prom act: inconclusive; SMN2 splice enh: 17%; Luc counter: 0%

How did CCN(CC)c1ccc(/C=N/NC(=O)c2c(-c3ccccc3)noc2C)cc1 do in these assays?
FLuc modulator: -2%; Rab9 promoter act: 3%; ELG1 genotox: -43%; NPC1 prom act: 2%

What do the screens show for `Cc1ccc(N/C=C/C(=O)c2ccco2)c(O)c1`?
FLuc modulator: 0.76µM*; Rab9 promoter act: 1.8µM*; ELG1 genotox: 3.7µM*; NPC1 prom act: 3.2µM*

How did COc1ccc(NC(=O)N2CC[C@@]3(CCCN(C(=O)c4cccn4C)C3)C2)cc1 do in these assays?
SMN2 splice enh: -2%; Luc counter: -3%

How did O=S(=O)(N1CCCCC1)N1CCN(c2ccc(F)cc2)CC1 do in these assays?
FLuc modulator: -1%; Rab9 promoter act: -1%; ELG1 genotox: -5%; NPC1 prom act: -2%; SMN2 splice enh: 11%; Luc counter: 1%
